Bioassay records as filed in PubChem BioAssay.
TTR transcr act: TTR transcription activators in neuroblastoma reporter cells, primary screen, cell-based, luminescence, SH-SY5Y, TTR promoter Gaussia luciferase; 100% = recombinant luciferase protein wells; activation, % at 16.7 µM; actives 1.3% (n = 92,000);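 active = activation above the mean of all tested compounds plus 3 SD, cut at about 9.5% in these data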;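 note: cells exposed to compounds for one day before reading; 0% = median of all test compound wells on the plate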
TTR inh HuH7: TTR promoter reporter inhibitors in hepatoma cells, counter-screen for TTR transcription activator project, cell-based, luminescence, HuH7 hepatoma | shares compounds with TTR transcr act | inhibition, % at 16.7 µM | actives 4% (n = 1,100) | HuH7 TTR promoter-Gaussia luciferase reporter;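 active = average inhibition above the solvent-only control wells' mean plus 3 SD, cut at about 15% in these data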;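 note: 0% = cells with DMSO only and 100% = cells with inhibitor control FD; inhibitors lower well luminescence so higher value means more inhibition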
TTR act confirm: TTR transcription activators, retest, confirmation, cell-based, luminescence, SH-SY5Y, triplicate. activation, % at 16.7 µM. AID 1117280, 2014. SHSY5Y TTR promoter Gaussia luciferase; 100% = purified Lucia enzyme wells, no cells. shares compounds with TTR transcr act. 1,100 tested, under 10 active;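 active = mean activation above a set limit taken from the earlier primary screen, cut at about 11% in these data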;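 note: 0% = DMSO-treated cells and 100% = recombinant Lucia luciferase without cells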
An asterisk follows results filed as active. This excerpt belongs to a sample that is enriched for hits.

SMILES	TTR transcr act	others
CCS(=O)(=O)c1nc(S(=O)(=O)c2ccc(C)cc2)c(N2CC(C)CC(C)C2)s1 (centres undefined)	0
O=C(CSc1nc2ccccc2c(=O)[nH]1)NC1CCCCC1	0
C[C@@H]1CCN(C2CC2)S(=O)(=O)c2c(cccc2N2CCC[C@@H]2CO)O1	-2
c1nc(NCC2CCCC2)c2cc(-c3ccc4c(c3)OCO4)ccc2n1	-1
C/C(=N\NC(=O)c1ccccn1)c1ccc(Cl)cc1	-2
NC(=O)c1sc2nc(-c3ccco3)ccc2c1N	10*	TTR inh HuH7=4;TTR act confirm=0
Nc1nnnn1-c1cccc([N+](=O)[O-])c1	1
Cc1cc(Cl)nc2c(C(C)C)cccc12	17*	TTR inh HuH7=-10;TTR act confirm=-1
CCOC(=O)[C@@]12CCCC=C1N(CCc1ccc(Cl)cc1)C(=O)[C@H]2CC(=O)NCCc1ccccc1OC	-2
COc1ccccc1NS(=O)(=O)c1cc(NC(C)=O)ccc1N1CCCCC1	0
COc1ccccc1CNC(=O)Cn1c(=O)oc2cc(S(=O)(=O)N3CCCC3)ccc21	5
CC(C)(C)C(=O)Nc1cc2nn(-c3ccccc3)nc2cc1Cl	-1
CCCNc1nc2c(c(=O)n(C)c(=O)n2C)n1Cc1cccc(C)c1	2
N#Cc1cccc(NC(=O)CC2CCCC2)c1	-1
CCC(=O)OCCCN1CCC2(CCCCC2)C1=O	0
C[C@H]1[C@H](NC(=O)c2ccc(C(F)(F)F)cc2)CC[C@@]23CCCN2C(=O)CCC[C@@H]13	1
Cc1cc(C)nc(SCC(=O)Nc2ccnc3ccccc23)n1	-3
CCC(C)(C)NC(=O)C(c1ccccc1F)N(Cc1ccco1)C(=O)Cn1nnc2ccccc21 (centres undefined)	6
COc1ccc(S[C@]2(C(=O)N3CCOCC3)CC(=O)N(c3ccc(Cl)cc3)[C@@H]2c2ccc(OC)cc2)cc1	-1
COC(=O)[C@]12C[C@H](CC(=O)NCc3cccc(C(F)(F)F)c3)C(=O)N(Cc3ccco3)C1=C[C@H](C(C)C)O[C@@H]2C1CC1	0
O=C(NCCc1ccccc1)OCc1cn(-c2cccc(C(F)(F)F)c2)nn1	4
CN1CCN(C2=C(Cl)C(=O)N(CCc3ccccc3)C2=O)CC1	5
COc1cccc(N(C)C(=O)[C@@H](C2CC2)[C@@H](O)c2ccc(Cl)cc2)c1	-1
CC(=O)COc1ccc2c(C)c(C)c(=O)oc2c1	14*	TTR inh HuH7=-9;TTR act confirm=8
O=C(NC(=S)Nc1ccc2ncccc2c1)c1ccccc1	-1
SMILES	TTR transcr act	others
CCOc1ccc(NC(=O)Nc2ccc(Br)cn2)cc1	2
COc1cccc(-c2csc(NC(=O)Nc3ccccc3)n2)c1	-5
CC(C)(C)NC(=O)NC(=O)CSc1nnc2ccccn12	0
O=C(NCCc1nc2ccccc2n1CCOc1ccc2cccnc2c1)C1CCCCC1	0
COc1ccc(OC)c(NC(=O)C2CC2c2ccccc2)c1 (centres undefined)	-2
COc1ccccc1NS(=O)(=O)c1cc(NC(=O)c2cc(F)c(F)c(F)c2F)ccc1N1CCOCC1	27*	TTR inh HuH7=9;TTR act confirm=-1
CC(C)c1ccccc1NC(=O)[C@@H]1CCCN1S(=O)(=O)c1cccc2cccnc12	0
C#CCNC(=O)C[C@H]1C(=O)N(CC=C)C2=CCCC[C@@]21C(=O)OCC	-2
O=C(O)CCCCN1C(=O)C=CC1=O	0
O=C1C(=O)N(Cc2ccc(-c3ccccc3)cc2)c2ccc(OC(F)(F)F)cc21	-3
COc1ccc(C2Nc3ccccc3C(=O)N2Cc2ccco2)cc1COc1c(C)cc(NC(C)=O)cc1C (centres undefined)	-3
COc1ccc(N=Cc2c[nH][nH]c2=O)cc1	-1
COCCCNC(=O)C[C@@H]1C[C@@]2(C(=O)OC)CCCCC=C2N(CCc2ccc(OC)c(OC)c2)C1=O	36*	TTR inh HuH7=-5;TTR act confirm=1
Cc1ccc2nc(SCC(=O)NC3CC3)[nH]c2c1	-1
CC(=O)c1c(C)nc(C)nc1NC(=O)Cc1ccccc1	1
CCOC(=O)C1CCN(C(=O)C(C)(C)NC(=O)Nc2ccc3c(c2)CCC3)CC1	-2
O=C(CC1CC2CCC1C2)NCc1cccs1 (centres undefined)	18*	TTR inh HuH7=-10;TTR act confirm=1
COc1ccc(OC)c(N=C(C)C2=C(O)COC2=O)c1	0
COc1ccc(OC)c(NC(=O)O[C@@H]2CC[C@@]34CCCN3C(=O)CCC[C@H]4C2)c1	1
Cc1ccc(CSCCNC(=O)CN2C(=O)c3ccccc3S2(=O)=O)cc1	9.9*	TTR inh HuH7=-8;TTR act confirm=-1
O=C(Nc1ccc(F)cc1)OCc1cn(Cc2ccccc2F)nn1	0
COC(=O)[C@H]1C[C@@]2(CC=C(C)C)c3ccccc3N(C(=O)OC(C)(C)C)[C@H]2N1C(=O)OC(C)(C)C	-1
O=[N+]([O-])c1ccc(NC(=S)N2CCN(c3ccc(F)cc3)CC2)cc1	-3
COc1ccc(Cc2nc3ccc(C(=O)N4CCCC4)cc3o2)cc1	-1
CCOC(=O)c1nn(-c2ccccc2)c(=O)cc1SC(C)C	1
SMILES	TTR transcr act	others
O=C1/C(=C/c2ccncc2)N=C2CCCCCN12	47*	TTR inh HuH7=-12;TTR act confirm=0
Fc1cccc(F)c1Cn1ccc2ccc(-c3ccc4ccn(Cc5c(F)cccc5F)c4c3)cc21	0
CN(Cc1ccccc1)C(=O)Cn1cccc1C(=O)c1ccccc1	-1
CCC(C)c1ccc(NC(=O)C2CCCN(c3ncccn3)C2)cc1 (centres undefined)	-2
CCCCn1nc2cc(C(=O)NCCc3cccs3)ccc2c1OCC	-4
Cc1ccccc1NC(=O)[C@@H]1CCCN1S(=O)(=O)c1cccc2cccnc12	-2
N/C(=N\OC(=O)c1ccc(OCC(F)(F)F)nc1)c1ccc(Cl)cc1	1
O=C(CSc1nnc2ccccn12)NCCc1ccc(Cl)cc1	1
FC(F)(F)c1ccccc1Cn1ccc2ccc(-c3ccc4ccn(Cc5ccccc5)c4c3)cc21	-2
COc1ccc(Cn2ccc3ccc(-c4ccc5ccn(Cc6ccc(OC)cc6)c5c4)cc32)cc1	-1
COc1ccc(-c2noc(-c3cccs3)n2)cc1OC	22*	TTR inh HuH7=35*;TTR act confirm=-1
CC(C)c1nc(C(N)=O)c2[nH]c(=O)n(-c3ccc(F)cc3)c2n1	9.8*	TTR inh HuH7=-8;TTR act confirm=-2
COc1ccc(S(=O)(=O)N2CCC[C@H]2C(=O)NCc2ccc(Cl)cc2)cc1	2
COC(=O)c1ccc(NC(=O)CCN2CCCCC2)cc1	10*	TTR inh HuH7=-3;TTR act confirm=-1
CN(C)[C@@H]1CCN(c2cccc3c2S(=O)(=O)N(C2CC2)CCCO3)C1	0
C=CCSC1=Nc2cc(OC)c(OC)cc2C2=NC(=O)CN12	31*	TTR inh HuH7=14;TTR act confirm=-1
COC(=O)[C@]12C[C@H](CC(=O)NCc3ccc(C)o3)C(=O)N(Cc3cccc4ccccc34)C1=C[C@H](C(C)C)O[C@@H]2C1CC1	-4
COC(=O)C1CN(C(=O)OC(C)(C)C)C2=C1C(=O)CC(C)(C(=O)OC(C)(C)C)C2 (centres undefined)	3
